Shown are actives, neighbours in structure and some others; about 19% of the full set was active somewhere.
HT1080 IDH1KD tx: kills HT-1080 cells with IDH1 knockdown; AID 686971; HT-1080 IDH1 knockdown viability, ATP luminescence, 48 h; 360,000 compounds, 2% hits; Potency, µM (top dose mostly 46.1 µM), without a hit: at the highest dose activity, negative = toxicity, most hits filed as cytotoxic;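 further: potency means the concentration at half of the fitted maximal effect; 0% = DMSO wells and -100% = cell-free medium wells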
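HT-1080-IDH1KD cells (IDH1 knocked down), 750/well in RPMI with 5% FBS, treated with compound 48 h at 37 degrees C. Viability by CellTiter-Glo luminescence, normalised to DMSO and no-cell wells; concentration-response curves classed.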
TDP1 cell CPT: DT40-hTDP1 cell growth loss with CPT; chicken DT40 Tdp1-/-;hTDP1 cells + 20 nM CPT, ATP luminescence, 48 h; Potency, µM (doses to about 46.2 µM), for the others: at the top dose activity change, negative = growth inhibition, usual class: inhibitors; 420,000 compounds, 12% hits; AID 686979; further: potency means the concentration at half of the fitted maximal effect; nearly all actives have a fitted effect of over 55% in size
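Chicken DT40 Tdp1-/- cells complemented with human TDP1, 400 cells/well, exposed to compounds plus 20 nM camptothecin for at least 48 h at 37 C; viability read as ATP content by CellTiter-Glo luminescence.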
HT1080-NT tox: kills 2HG-producing HT-1080-NT fibrosarcoma cells; HT-1080-NT fibrosarcoma viability, CellTiter-Glo ATP luminescence, 48 h; Potency, µM (series often up to 46.1 µM), without a hit: at the highest dose activity, negative = less viability, actives largely listed as cytotoxic; 360,000 compounds, 1.6% hits;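 further: NT is the 2HG producing partner of a matched IDH1 knockdown line; potency means the concentration at half of the fitted maximal effect; 0% = DMSO-treated cells and -100% = media-only wells without cells; nearly all actives have a fitted effect of over 55% in size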
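Luminescent CellTiter-Glo readout after 48 hours of compound exposure at 37 degrees C defined viability of HT-1080-NT cells. Activity was normalized to DMSO wells and cell-free media wells; concentration-response curves were fitted and assigned curve classes.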
IL-1B inflam inh: inhibitors of inflammasome signaling (IL-1 beta secretion); THP-1 LPS/ATP IL-1B secretion, AlphaLISA, 16 h; stronger effect = lower value; activity change, % at 57.5 µM; 360,000 compounds, 4.7% hits; in the data active means activity change below about -50%; inconclusive means mostly about -30% to -49%
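Secreted IL-1B measured by AlphaLISA bead assay after 16 h compound exposure of THP-1 cells; compounds (final up to 57.5 uM) added 1 h before LPS (250 ng/mL) and ATP (1.25 mM) stimulation; lower signal means less secretion.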
DT40 TDP1 no CPT: qHTS for Inhibitors of human tyrosyl-DNA phosphodiesterase 1 (TDP1): qHTS in cells in absence of CPT. DT40 Tdp1-/- hTDP1 cells, no CPT, ATP luminescence, 48 h. Potency, µM (top dose mostly 46.2 µM), for inactives: at the top dose activity change, negative = growth inhibition, hits mostly inhibitors. 420,000 compounds, 15% hits; further: potency means the concentration at half of the fitted maximal effect; nearly all actives have a fitted effect of over 55% in size
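Readout: luminescence from CellTiter-Glo after 30 min in the dark at RT. Cells: DT40 Tdp1-/- with stable hTDP1, 400/well. Exposure: compounds alone, ≥48 hr, 37 °C.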
* hit, by the source's call; [ ] = dose if it differs, or a comment. Unless noted, the call rests on the fitted dose curve; in most records, active means well fitted curve in the direction sought with a large enough effect; inconclusive means small, poorly fitted or top-dose-only effect, or another doubt; inactive means no such curve, though single readings can be large; an effect the other way counts as inactive or inconclusive. Unless noted, on the % scale 0 is the no-effect control and ±100 the full control effect.

For CCOC(=O)c1c(C)n(C)c2ccc(OCC(O)CN3CCCCCC3)cc12 (stereo unspecified) the results were HT1080 IDH1KD tx -9%, TDP1 cell CPT inconclusive, HT1080-NT tox -23%, IL-1B inflam inh -28 and DT40 TDP1 no CPT inconclusive.
Screening CCOC(=O)C1(C)CCN1C(=O)c1cccc(Cl)c1 (stereo unspecified) returned HT1080 IDH1KD tx 0%, TDP1 cell CPT inconclusive, HT1080-NT tox -2%, IL-1B inflam inh 32 and DT40 TDP1 no CPT -26%.
CC(C)C(NS(C)(=O)=O)c1nnc2n1CCN(Cc1ccc(C#CC(C)(C)O)cc1)CC2 (stereo unspecified) was read as TDP1 cell CPT 3% and DT40 TDP1 no CPT -24%.
`CCC(C)(C)n1nnnc1C(c1cc2cc(OC)c(OC)cc2[nH]c1=O)N1CCc2ccccc21` (stereo unspecified) gave HT1080 IDH1KD tx inconclusive, TDP1 cell CPT 20µM*, HT1080-NT tox inconclusive, IL-1B inflam inh 0 and DT40 TDP1 no CPT inconclusive.
For COc1ccc(N2CCN(C(=O)c3nc(SC)ncc3Cl)CC2)cc1 the results were TDP1 cell CPT -24% and DT40 TDP1 no CPT inconclusive.
Screening O=C(c1ccccc1)c1ccc(OCC(O)CNCc2ccc(F)cc2)cc1 (stereo unspecified) returned HT1080 IDH1KD tx 21µM*, TDP1 cell CPT -2%, HT1080-NT tox inconclusive, IL-1B inflam inh -72* and DT40 TDP1 no CPT -25%.
For Cc1ccc(C(=O)Nc2nc3ccccc3c(=O)s2)cc1 the results were HT1080 IDH1KD tx 7.9µM*, TDP1 cell CPT 18µM*, HT1080-NT tox inconclusive, IL-1B inflam inh -94* and DT40 TDP1 no CPT 18µM*.
For Cc1cc(NC(=O)Cn2cnc3sc(C)c(C)c3c2=O)no1 the results were HT1080 IDH1KD tx -11%, TDP1 cell CPT -3%, HT1080-NT tox 0%, IL-1B inflam inh 15 and DT40 TDP1 no CPT -10%.
For CC1CCCCN1C(=O)CSc1nnc(-c2cccnc2)o1 (stereo unspecified) the results were HT1080 IDH1KD tx 12%, TDP1 cell CPT 8%, HT1080-NT tox 4%, IL-1B inflam inh 10 and DT40 TDP1 no CPT -9%.
For Nc1ccc2c(c1)C(=O)N(c1cccc3ccccc13)C2=O the results were HT1080 IDH1KD tx -5%, TDP1 cell CPT 0%, HT1080-NT tox -20%, IL-1B inflam inh -11 and DT40 TDP1 no CPT -25%.
`Clc1cccc(-c2nc(NCCCN3CCOCC3)c3ccccc3n2)c1` gave HT1080 IDH1KD tx inconclusive, TDP1 cell CPT inconclusive, HT1080-NT tox 21µM*, IL-1B inflam inh inconclusive and DT40 TDP1 no CPT 23µM*.
Screening Cc1ncoc1C(=O)N1CCOc2ccc(CN3CCC(Oc4cccnc4)CC3)cc2C1 returned TDP1 cell CPT 7% and DT40 TDP1 no CPT -24%.
Screening O=C(CSc1ccc([N+](=O)[O-])cc1)Nc1cccc(S(=O)(=O)Nc2ccccc2F)c1 returned HT1080 IDH1KD tx -16%, TDP1 cell CPT 9.2µM*, HT1080-NT tox -17%, IL-1B inflam inh 18 and DT40 TDP1 no CPT inconclusive.
Screening CCCCN(C(=O)COC(=O)C1(c2ccccc2)CC1)c1c(N)n(CCC)c(=O)[nH]c1=O returned HT1080 IDH1KD tx 4%, TDP1 cell CPT 10%, HT1080-NT tox 6%, IL-1B inflam inh -11 and DT40 TDP1 no CPT 1%.
`COc1cccc(NC(=S)N2CCN(c3ccc([N+](=O)[O-])cc3)CC2)c1` gave HT1080 IDH1KD tx 2%, TDP1 cell CPT 6.5µM*, HT1080-NT tox 1%, IL-1B inflam inh -18 and DT40 TDP1 no CPT 10µM*.
`O=S1(=O)N[C@H](Cc2ccccc2)COc2cc(N3CCC[C@H]3CO)ccc21` gave HT1080 IDH1KD tx -1%, TDP1 cell CPT -21%, HT1080-NT tox -3%, IL-1B inflam inh 15 and DT40 TDP1 no CPT inconclusive.
For COc1ccc(-n2sc3ccccc3c2=O)cc1 the results were HT1080 IDH1KD tx inconclusive, TDP1 cell CPT 3.7µM*, HT1080-NT tox inconclusive, IL-1B inflam inh -106* and DT40 TDP1 no CPT 2.9µM*.
Screening COc1ccc(C(NC(=O)C2CCN(CCCc3ccccc3)CC2)c2ccccn2)cc1 (stereo unspecified) returned HT1080 IDH1KD tx -2%, TDP1 cell CPT 1%, HT1080-NT tox -2%, IL-1B inflam inh -5 and DT40 TDP1 no CPT -5%.
CCOC(=O)CC(=O)CSc1nc(CC)c(C)cc1C#N was read as HT1080 IDH1KD tx 7%, TDP1 cell CPT inconclusive, HT1080-NT tox 12%, IL-1B inflam inh -6 and DT40 TDP1 no CPT 13µM*.
`O=C(NCCn1cc(SCc2cccc(F)c2)c2ccccc21)c1cccc(C(F)(F)F)c1` gave TDP1 cell CPT inconclusive and DT40 TDP1 no CPT 16µM*.
`COc1ccc(NC(=O)c2c(NC(=O)COc3ccccc3)sc3c2CCCCC3)cc1` gave TDP1 cell CPT -1% and DT40 TDP1 no CPT -7%.
`Cc1ccc(NC(=O)CCNC(=O)c2ccc(Br)cc2)cc1S(=O)(=O)N1CCCCCC1` gave HT1080 IDH1KD tx -7%, TDP1 cell CPT inconclusive, HT1080-NT tox -8%, IL-1B inflam inh 6 and DT40 TDP1 no CPT 16µM*.
For CCOc1ccc(OCC)c(NC(=O)CCc2nc3cccnc3n2-c2ccccc2)c1 the results were TDP1 cell CPT 21µM* and DT40 TDP1 no CPT inconclusive.
`c1ccc(-c2nc3cccnc3nc2-c2ccccc2)cc1` gave HT1080 IDH1KD tx 1%, TDP1 cell CPT -19%, HT1080-NT tox -2%, IL-1B inflam inh 14 and DT40 TDP1 no CPT -24%.
For CCCCC1CCC(C(=O)N2CC(=O)Nc3ccc(C)cc3C2c2ccc(F)cc2)CC1 (stereo unspecified) the results were TDP1 cell CPT 9.2µM* and DT40 TDP1 no CPT inconclusive.
`O=[N+]([O-])c1ccc(NC(=S)NCCc2ccc(Cl)cc2)cc1` gave HT1080 IDH1KD tx inconclusive, TDP1 cell CPT 2.3µM*, HT1080-NT tox inconclusive, IL-1B inflam inh -55* and DT40 TDP1 no CPT 5.2µM*.
Cc1cccc(N(C(=O)c2csnn2)C(C(=O)NCc2ccccc2)c2cccs2)c1 (stereo unspecified) was read as HT1080 IDH1KD tx 4%, TDP1 cell CPT -19%, HT1080-NT tox 13%, IL-1B inflam inh 3 and DT40 TDP1 no CPT inconclusive.

Screens as filed in PubChem.
